According to PubChem BioAssay (NCATS):
Records with an inconclusive call do not appear. Calls of active or inactive are those of the source. Calls follow the shape of the dose curve; as a rule, active = well fitted curve in the direction sought with a large enough effect; inconclusive = small, poorly fitted or top-dose-only effect, or another doubt; inactive = no such curve, though single readings can be large; an effect the other way counts as inactive or inconclusive.

Experiments:
[1] = target: Calcium and integrin-binding protein 1 (Homo sapiens) (UniProt Q99828); assay: Validation qHTS for Identification of Calcium Integrin Binding protein 1 (CIB1) Competitor (AID 1508618)
Calcium and integrin-binding protein 1 (Homo sapiens), sequence (Q99828 whole entry, looked up): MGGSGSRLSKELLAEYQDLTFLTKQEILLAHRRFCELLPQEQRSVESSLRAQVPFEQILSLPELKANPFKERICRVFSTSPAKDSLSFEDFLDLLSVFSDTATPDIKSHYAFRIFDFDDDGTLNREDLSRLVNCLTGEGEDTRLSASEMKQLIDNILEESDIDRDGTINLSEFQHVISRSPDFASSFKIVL
In short: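 CIB1-GST (1 uM final) incubated 15 min at room temperature with compounds (up to 114 uM), then FITC-labelled alphaIIb peptide (100 nM) added. FP read (Ex 480/Em 540) after 15 min, pH 7.4 buffer containing 5 mM CaCl2.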

Papain (Carica papaya) = Papain (Carica papaya) (UniProt P00784); assay: Primary qHTS assay for inhibitors of the protease papain (AID 1645873);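 also: papain turnover of Z-FR-AMC read as the AMC fluorescence gain over 10 min; series mostly up to about 50 µM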
Papain (Carica papaya), sequence (P00784 whole entry, looked up): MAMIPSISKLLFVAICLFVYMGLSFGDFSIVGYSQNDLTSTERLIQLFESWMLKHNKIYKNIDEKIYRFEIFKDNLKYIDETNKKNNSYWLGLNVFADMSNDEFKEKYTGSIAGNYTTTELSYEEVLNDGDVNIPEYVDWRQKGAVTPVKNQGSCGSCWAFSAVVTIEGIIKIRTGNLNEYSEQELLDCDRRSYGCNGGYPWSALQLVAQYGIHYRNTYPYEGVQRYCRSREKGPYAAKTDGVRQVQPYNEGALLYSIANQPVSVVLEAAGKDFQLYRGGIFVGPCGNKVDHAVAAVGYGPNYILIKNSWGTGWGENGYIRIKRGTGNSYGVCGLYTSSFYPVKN

[2] = target: Glutathione peroxidase 1 (Homo sapiens) (UniProt P07203); assay: Primary qHTS Assay for Inhibitors of Recombinant Selenoprotein Glutathione Peroxidase 1 (GPX1) (AID 1845191); also: nearly all actives have a fitted effect of over 65% in size
Glutathione peroxidase 1 (Homo sapiens), sequence (P07203 whole entry, looked up): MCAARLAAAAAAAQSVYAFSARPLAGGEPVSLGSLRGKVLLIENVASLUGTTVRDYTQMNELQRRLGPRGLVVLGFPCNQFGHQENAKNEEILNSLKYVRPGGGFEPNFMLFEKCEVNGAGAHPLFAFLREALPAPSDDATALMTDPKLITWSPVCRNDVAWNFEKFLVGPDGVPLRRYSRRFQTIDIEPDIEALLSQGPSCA
In short: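 Recombinant GPX1 (10 nM final) was preincubated with compound for 30 min at room temperature, then reacted with 1 mM GSH, 0.5 mM CHP, 0.5 mM NADPH and 100 nM glutathione reductase; NADPH fluorescence (340/450 nm) was read at 0 and 15 min.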

Measured: Potency

CC[N+](CC)(CC)CC
inactive: all assays above
